Source: PubChem BioAssay (Tox21)
Results filed as inconclusive are left out. The source made the active and inactive calls. Unless noted, the call rests on the fitted dose curve; in most records, active means well fitted curve in the direction sought with a large enough effect in the repeat runs; inconclusive means weak or mixed curves; inactive means no such curve, though single readings can be large; an effect the other way counts as inactive or inconclusive.

What was measured:
[1] = qHTS assay to identify small molecule antagonists of the vitamin D receptor (VDR) signaling pathway - cell viability counter screen (AID 743225); further: on the % scale 0 is the no-effect control and ±100 the full control effect; nearly all actives have a fitted effect of over 50% in size
How it was run: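 Cells (VDR-UAS-bla HEK 293T) are plated, rested 4 h at 37C, dosed with compound and 3 nM final 1-alpha,25-dihydroxy vitamin D3, and incubated 16 h. Viability is taken from CellTiter-Glo luminescence in the reporter wells.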

[2] = qHTS assay to identify small molecule agonists of the NFkB signaling pathway - cell viability counter screen (AID 1159515; calls by dose curve; further: series mostly up to about 61 µM; on the % scale 0 is the no-effect control and ±100 the full control effect; nearly all actives have a fitted effect of over 55% in size)
How it was run: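 Parallel cytotoxicity counter screen in ME-180 cells carrying an NFkB-response-element beta-lactamase reporter, 2,000 cells/well. Compound exposure lasted 5 hr at 37 C, 5% CO2. Cell viability was quantified by CellTiter-Glo luminescence.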

[3] = qHTS assay to identify small molecule agonists of the endoplasmic reticulum stress response signaling pathway (AID 1159516; active means well fitted activation curve with a large enough effect in the signal ratio in the repeat runs, not every such curve was filed as active; the % refers to the signal ratio; further: on the % scale 0 is the no-effect control and ±100 the full control effect)
How it was run: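 Using a HeLa line with an ESRE-driven beta-lactamase gene, agonist activity was measured by FRET substrate fluorescence (460 and 530 nm emission) after cells were treated with compounds for 5 hr at 37 C and 5% CO2.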

[4] = qHTS assay to identify small molecule agonists of the endoplasmic reticulum stress response signaling pathway - cell viability counter screen (AID 1159517; calls by dose curve;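 further: HeLa cells carrying an ER stress response element beta-lactamase reporter; series mostly up to about 61 µM; on the % scale 0 is the no-effect control and ±100 the full control effect; nearly all actives have a fitted effect of over 50% in size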)
How it was run: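 ESRE-bla HeLa cells (1,500/well) were plated overnight at 37 C and exposed to compounds for 5 hr. After the 2 hr beta-lactamase substrate read, CellTiter-Glo went into the same wells, and luminescence was read after 30 min at room temperature.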

[5] = biological target: Nuclear receptor ROR-gamma (Homo sapiens) (UniProt P51449); assay: qHTS assay to identify small molecule antagonists of the retinoid-related orphan receptor gamma (ROR-gamma) signaling pathway (AID 1159521;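 further: CHO cells with doxycycline inducible ROR-gamma driving an RORE luciferase reporter; top concentration of the series differs between compounds; on the % scale 0 is the no-effect control and ±100 the full control effect; nearly all actives have a fitted effect of over 50% in size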)
How it was run: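 RORγ antagonism is scored from reduced reporter luminescence in Tet-on CHO cells. Induction used 1 uM final doxycycline hyclate for 16 h at 37 C, following a 2 h compound exposure.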

[6] = qHTS assay to identify small molecule agonists of the AP-1 signaling pathway - cell viability counter screen (AID 1159525; calls by dose curve; further: nearly all actives have a fitted effect of over 55% in size)
How it was run: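 Intracellular ATP by Cell Titer Glo luminescence (30 min, RT) in the same ME-180 AP-1-bla wells after the 5 h compound exposure at 37 °C. Normalised to tetra n-octyl ammonium bromide and DMSO controls.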

[7] = qHTS assay to identify small molecule agonists of the AP-1 signaling pathway (AID 1159526; calls by dose curve; further: on the % scale 0 is the no-effect control and ±100 the full control effect)
[8] = biological target: Retinoic acid receptor RXR-alpha (Homo sapiens) (UniProt P19793); assay: qHTS assay to identify small molecule agonists of the RXR signaling pathway (AID 1159527; calls by dose curve; further: on the % scale 0 is the no-effect control and ±100 the full control effect; nearly all actives have a fitted effect of over 35% in size)
How it was run: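 qHTS of the Tox21 10K library in GeneBLAzer RXR-alpha HEK 293T cells carrying a beta-lactamase reporter […]; 16 hr treatment, 9-cis retinoic acid as agonist control, FRET read-out.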

[9] = qHTS assay to identify small molecule agonists of the RXR signaling pathway - cell viability counter screen (AID 1159529); further: series mostly up to about 77 µM; on the % scale 0 is the no-effect control and ±100 the full control effect; nearly all actives have a fitted effect of over 50% in size
How it was run: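 Cell viability is measured by CellTiter-Glo luminescence, 30 min at room temperature, in wells already read for beta-lactamase. Engineered HEK 293T cells (RXR-alpha-UAS-bla) are dosed 16 hr at 37 C. Tetraoctyl ammonium bromide serves as positive control.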

[10] = qHTS assay to identify small molecule antagonists of the retinoid acid receptor (RAR) signaling pathway - cell viability counter screen (AID 1159551); further: on the % scale 0 is the no-effect control and ±100 the full control effect; nearly all actives have a fitted effect of over 35% in size
How it was run: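 ATP-based viability, C3RL4 cells, 6 h at 37 C with 1 uM final retinol co-added after compound; luminescence read 30 min post CellTiter-Glo, RT.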

[11] = qHTS assay to identify small molecule agonists of the vitamin D receptor (VDR) signaling pathway - cell viability counter screen (AID 743224)
How it was run: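 Compounds were pin-transferred onto VDR-bla cells plated 4 h earlier; following 16 h incubation at 37C, cell viability was quantified by CellTiter-Glo luminescence after 30 min at room temperature.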

[12] = qHTS assay to identify small molecule antagonists of the retinoic acid receptor (RAR) signaling pathway (AID 1159552)
How it was run: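 Quantitative HTS in C3RL4 RARE-luciferase reporter cells. Compounds were added with 1 uM (final) retinol; luminescence was read after 6 hr.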

[13] = qHTS assay to identify small molecule agonists of the retinoic acid receptor (RAR) signaling pathway (AID 1159553); further: on the % scale 0 is the no-effect control and ±100 the full control effect
How it was run: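 Quantitative high-throughput format: the Tox21 10K library was tested on C3RL4 RARE-luciferase cells for 6 hr at 37 C and 5% CO2, with luminescence measured after a 30 min room-temperature reagent step.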

[14] = qHTS assay to identify small molecule antagonists of the estrogen related receptor (ERR) signaling pathway - cell viability counter screen (AID 1224818);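 further: series mostly up to about 46 µM; viability measured after 17.5 h of compound exposure; on the % scale 0 is the no-effect control and ±100 the full control effect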
How it was run: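 Quantitative high-throughput viability counter screen in ERR cells. Compounds (DMSO) incubated 17.5 h at 37 C; read-out was CellTiter-Fluor fluorescence.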

[15] = qHTS assay to identify small molecule antagonists of the estrogen related receptor signaling pathway with the pleiotropic PPARgamma coactivator (PGC) cell viability counter screen (AID 1224822)
How it was run: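 Cytotoxicity in the PGC/ERR cell line is assessed with CellTiter-Fluor, read as fluorescence intensity 30 min after reagent addition, following 17.5 h compound treatment at 37 C.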

[16] = qHTS assay to identify small molecule antagonists of the retinoid-related orphan receptor gamma (ROR-gamma) signaling pathway - cell viability counter screen (AID 1159520)
How it was run: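 Cytotoxicity was read from cellular ATP (CellTiter-Glo luminescence) after 16 hr at 37 C with 1 uM doxycycline induction. The inducer was added 2 hr after compound transfer to Tet-on ROR gamma CHO cells.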

[17] = qHTS assay to identify small molecule antagonists of the estrogen related receptor (ERR) signaling pathway (AID 1224819)
How it was run: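 ERR reporter cell line (NTP) plated at 2,000 cells/well, settled 6 h at 37C/5% CO2, then exposed to LOPAC compounds for 18 h at 37C. One-Glo luciferase luminescence read after 30 min at room temperature.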

[18] = qHTS assay to identify small molecule agonists of the estrogen related receptor (ERR) signaling pathway (AID 1224820); further: on the % scale 0 is the no-effect control and ±100 the full control effect
How it was run: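 After 6 h plating (2,000 cells/well) and 18 h compound treatment at 37 C, ERR cells were lysed with One-Glo and luminescence read after 30 min at room temperature.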

[19] = tested on: estrogen-related receptor alpha (ERRalpha) with PGC-1alpha coactivator, human; assay: qHTS assay to identify small molecule antagonists of the estrogen related receptor signaling pathway with the pleiotropic PPARgamma coactivator (PGC) (AID 1224821; calls by dose curve)
How it was run: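 Luminescence from One-Glo luciferase reagent (30 min, room temperature) measured after 18 h compound treatment at 37 °C. Cells carry the PGC/ERR reporter and were seeded 6 h prior to dosing.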

[20] = qHTS assay to identify small molecule agonists of the estrogen related receptor signaling pathway with the pleiotropic PPARgamma coactivator (PGC) (AID 1224823); further: on the % scale 0 is the no-effect control and ±100 the full control effect
How it was run: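 Luminescence from One-Glo reagent (30 min, room temperature) was read after 18 h compound treatment at 37 C of PGC/ERR cells plated 6 h beforehand; compounds delivered in DMSO by pin tool.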

Retinoic acid receptor RXR-alpha (Homo sapiens), sequence (P19793 whole entry, looked up): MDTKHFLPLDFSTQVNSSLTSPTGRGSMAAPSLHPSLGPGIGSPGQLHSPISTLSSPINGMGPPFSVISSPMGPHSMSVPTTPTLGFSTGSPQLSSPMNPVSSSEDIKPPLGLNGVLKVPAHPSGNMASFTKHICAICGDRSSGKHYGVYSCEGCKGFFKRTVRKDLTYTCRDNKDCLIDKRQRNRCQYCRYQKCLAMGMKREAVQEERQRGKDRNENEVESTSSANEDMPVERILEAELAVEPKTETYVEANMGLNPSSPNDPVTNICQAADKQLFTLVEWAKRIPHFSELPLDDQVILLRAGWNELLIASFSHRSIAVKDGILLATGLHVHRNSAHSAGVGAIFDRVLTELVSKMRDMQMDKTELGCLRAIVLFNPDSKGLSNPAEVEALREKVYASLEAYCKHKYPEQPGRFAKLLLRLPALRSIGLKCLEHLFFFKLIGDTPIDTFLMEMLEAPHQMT

COc1cc(C(=O)OC(COCCC(C)C)CN2CCOCC2)cc(OC)c1OC (stereo unspecified)
inactive: outcome [1] | outcome [2] | outcome [3] | outcome [4] | Potency [5] | outcome [6] | outcome [7] | Potency [8] | Potency [9] | outcome [10]

CCN[C@@H]1C[C@H](N)[C@@H](OC2OC(CN)=CCC2N)[C@H](O)[C@H]1O[C@H]1OC[C@](C)(O)[C@H](NC)[C@H]1O (stereo partly specified)
inactive: activity change, negative = cytotoxicity [11] 0.0384% [at 0.55 µM] | viability change, negative = cytotoxic [1] 2.46% [at 0.628 µM] | activity, negative = cytotoxic [2] 6.29% [at 0.628 µM] | activation [3] 0.974% [at 0.628 µM] | activity change, negative = cytotoxicity [4] -1.46% [at 0.628 µM] | activity change, negative = inhibition [5] 45.3% [at 0.35 µM] | viability change, negative = cytotoxic [6] 0.839% [at 0.29 µM] | activation [7] -3.82% [at 0.29 µM] | activation [8] 6.62% [at 0.29 µM] | activity change, negative = cytotoxicity [9] -0.24% [at 0.29 µM] | activity change, negative = cytotoxicity [10] 2.69% [at 0.349 µM] | activity, negative = inhibition [12] 11.8% [at 0.349 µM] | activation [13] 1.16% [at 0.756 µM]

N[C@@H](CCC(=O)O)C(=O)O
inactive: outcome [11] | outcome [1] | outcome [2] | outcome [3] | outcome [4] | Potency [5] | outcome [6] | outcome [7] | Potency [8] | Potency [9] | outcome [10] | outcome [14] | outcome [15]

COc1cc(C(=O)NCc2ccc(OCCN(C)C)cc2)cc(OC)c1OC
inactive: outcome [1] | outcome [2] | outcome [3] | outcome [4] | Potency [5] | outcome [6] | outcome [7] | Potency [8] | Potency [9] | outcome [10] | Potency [13]

Cc1ccc(C(=O)Nc2ccc(S(=O)(=O)O)c3cc(S(=O)(=O)O)cc(S(=O)(=O)O)c23)cc1NC(=O)c1cccc(NC(=O)Nc2cccc(C(=O)Nc3cc(C(=O)Nc4ccc(S(=O)(=O)O)c5cc(S(=O)(=O)O)cc(S(=O)(=O)O)c45)ccc3C)c2)c1
inactive: outcome [1] | outcome [2] | outcome [3] | outcome [4] | outcome [16] | outcome [6] | outcome [7] | Potency [9] | outcome [10] | outcome [14] | outcome [17] | outcome [18] | outcome [19] | outcome [15] | outcome [20]

CC[N+](C)(CC)CCOC(=O)C1c2ccccc2Oc2ccccc21
inactive: outcome [11] | outcome [1] | outcome [2] | outcome [3] | outcome [4] | Potency [5] | outcome [6] | outcome [7] | Potency [9] | outcome [10] | Potency [13]

c1ccc(CCc2ccccc2)cc1
inactive: outcome [11] | outcome [1] | outcome [2] | outcome [4] | outcome [6] | outcome [7] | Potency [8] | Potency [9] | outcome [10] | Potency [12] | Potency [13]

CC(COc1ccccc1)NN (stereo unspecified)
inactive: outcome [11] | outcome [1] | outcome [2] | outcome [4] | outcome [16] | outcome [6] | outcome [7] | Potency [8] | Potency [9] | outcome [10]

C[N+]1(C)[C@@H]2CC(OC(=O)[C@H](CO)c3ccccc3)C[C@H]1[C@@H]1O[C@@H]12 (stereo partly specified)
inactive: outcome [11] | outcome [1] | outcome [2] | outcome [4] | outcome [16] | Potency [5] | outcome [6] | outcome [7] | Potency [8] | Potency [9] | outcome [10] | Potency [13]

CCOC(=O)C(=O)CCCCCCl
inactive: outcome [11] | outcome [1] | outcome [2] | outcome [4] | outcome [16] | Potency [5] | outcome [6] | outcome [7] | Potency [9] | outcome [10]
